An excerpt weighted towards active compounds, which were near 2.2% of everything screened.
Nrf2 inh – Nrf2 pathway inhibition | 360,000 compounds, 2.1% hits | Potency, µM (titrated, usually from 46 µM), for the others: at the highest dose activity change, negative = inhibition, actives largely listed as inhibitors | A549 ARE-Fluc reporter, luciferase luminescence, 18-24 h | AID 504444; further: on the % scale 0 is the no-effect control and ±100 the full control effect; nearly all actives have a fitted effect of over 60% in size
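Nrf2 activity is the BugLite luminescence, read 15 min after reagent at room temperature, following CellTiter-Fluor cytotoxicity readout (30 min, 37C). Compound titrations were applied for 18-24 h to 5000 A549 ARE_Fluc cells/well in 5% FBS OPTI-MEM.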
A549 viability – kills or reduces viability of A549 cells in Nrf2 counter-screen; A549 ARE-Fluc cells, CellTiter-Fluor viability, 18-24 h; Potency, µM (titrated, usually from 46 µM), without a hit: at the top dose activity change, negative = cytotoxicity, actives largely listed as inhibitors; 390,000 compounds, 0.16% hits; further: on the % scale 0 is the no-effect control and ±100 the full control effect
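A549 ARE-Fluc cells in 5% FBS OPTI-MEM, 5000 cells/well, rested 2 h then exposed to compounds in concentration-response for 18-24 h at 37 °C. Viability by CellTiter-Fluor fluorescence (Ex 405/Em 525) after 30 min; luciferase luminescence (BugLite, 15 min, RT) read afterwards.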
Pin1 inh – blocks the human prolyl isomerase Pin1. Q13526. Pin1 FP peptide displacement, HiFluor488, 10 min. Potency, µM (doses to about 115 µM), inactives show at the highest dose activity, negative = inhibition, hits mostly inhibitors. 390,000 compounds, 0.009% hits; active means well fitted inhibition curve with a large enough effect in the polarisation, with a control signal flat, not every such curve was filed as active; inconclusive means small, poorly fitted or top-dose-only effect, or effect the other way, or a change in a side signal; inactive means no such curve, though single readings can be large or run the other way; the % refers to the polarisation; further: on the % scale 0 is the no-effect control and ±100 the full control effect
Target sequence (Q13526 whole entry, looked up): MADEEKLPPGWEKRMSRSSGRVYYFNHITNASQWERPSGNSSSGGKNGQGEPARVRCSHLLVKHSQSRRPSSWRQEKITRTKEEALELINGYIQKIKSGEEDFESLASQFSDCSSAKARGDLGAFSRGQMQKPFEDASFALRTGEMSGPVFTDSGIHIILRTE
Nrf2 ARE act – Nrf2 pathway activation | 410,000 compounds, 0.31% hits | Potency, µM (doses to about 46.1 µM), for inactives: at the highest dose activation, hits mostly activators | AREc32 ARE-luciferase reporter (MCF7-derived line), luminescence, 24 h | AID 624171; further: % of control where 0% means no effect; nearly all actives have a fitted effect of over 65% in size
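For detection, Steady-Glo was added and plates sat 30 min at RT; before that, AREc32_Fluc cells grown overnight in OPTI-MEM/5% FBS had been treated with 23 nL compound for 24 hr at 37 deg C.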
Active calls of the source: *; ? = inconclusive; / = not tested or not shown; [ ] = remark or other dose. Unless noted, the call rests on the fitted dose curve; in most records, active means well fitted curve in the direction sought with a large enough effect; inconclusive means small, poorly fitted or top-dose-only effect, or another doubt; inactive means no such curve, though single readings can be large; an effect the other way counts as inactive or inconclusive. Potency means the concentration at half of the fitted maximal effect.

SMILES	Nrf2 inh	A549 viability	Pin1 inh	Nrf2 ARE act
CC(OCc1ccccc1)C(NC(=O)OC(C)(C)C)C(=O)NC1COC2CC(n3cc(F)c(=O)[nH]c3=O)OC12 (stereo not drawn)	-3%	-1%	0%	/
O=C(/C=C/c1ccc(Cl)c([N+](=O)[O-])c1)Nc1cccc(NC(=O)c2ccco2)c1	-9%	-3%	2%	15%
CCCNS(=O)(=O)c1cc(-c2nnc3c4ccccc4c(C)nn23)ccc1OC	-11%	-2%	-3%	?
O=C1CC(c2ccccc2)CC(O)=C1C=Nc1ccccc1O (stereo not drawn)	-16%	1%	15%	14µM*
COc1ccc(C2c3c(nc(CCc4ccccc4)[nH]c3=O)Oc3ccc4ccccc4c32)cc1OC (stereo not drawn)	6%	5%	58%	/
CC(C)(C)OC(=O)N1CCC(c2c(C(=O)N3CCN(c4ncccn4)CC3)cnn2-c2ccc(F)cc2)CC1	?	7%	5%	-1%
Cc1ccc(C)c(NC(=S)NC(NC(=O)Cc2cccc3ccccc23)C(Cl)(Cl)Cl)c1 (stereo not drawn)	21µM*	21µM*	24%	25%
CC1(C)OC(=O)C2(Cc3cc([N+](=O)[O-])ccc3N3CCCCCC32)C(=O)O1 (stereo not drawn)	2%	-4%	19%	/
CC(=O)OCC(=O)C1(O)CCC2C3CC(C)C4=CC(=O)C=CC4(C)C3(F)C(O)CC21C (stereo not drawn)	0.058µM*	4%	4%	1%
COCc1nn2c(=O)cc(N3CCNCC3)nc2s1	5%	7%	0%	/
CCN(CC)S(=O)(=O)c1cccc(C(=O)N/N=C(\C)c2ccc(O)cc2O)c1	10µM*	?	?	-1%
CCc1ccc(NC(=O)N(CCN2CCOCC2)Cc2ccc3c(c2)CCCN3CC)cc1	?	16µM*	?	3%
COc1ccc(Cl)cc1NC(=O)c1cnccn1	-13%	1%	-8%	13µM*
O=C(Nc1ccc(N2CCN(C(=O)c3ccccc3)CC2)cc1)c1ccc2c(c1)OCO2	?	-19%	1%	0%
O=C1C=CC(n2cc(F)c(=O)[nH]c2=O)O1 (stereo not drawn)	/	/	/	25µM*
CC(=O)c1[nH]c(C)c(C(=O)N2CCCC(Nc3ccc(C(C)C)cc3)C2)c1C (stereo not drawn)	15µM*	?	2%	0%
Cc1cc2n(n1)C(c1ccc(O)cc1)Nc1ccccc1-2 (stereo not drawn)	18µM*	/	6%	1%
COc1ccc(C2CC(c3ccccc3)Oc3cc(OC)ccc32)cc1 (stereo not drawn)	8%	9%	5%	/
CSc1ccc(C(=O)C2CCCN(C(=O)CCc3c(C)nn(C)c3C)C2)cc1 (stereo not drawn)	9.2µM*	-17%	-4%	0%
Cc1ccc(CNC(=O)c2sc3nc4n(c(=O)c3c2C)CCCC4)cc1	?	-20%	?	3%
Cc1ccc[n+](C(C)C(=O)c2ccc(Cl)cc2)c1 (stereo not drawn)	-3%	-1%	2%	0%
CCCc1cc(=O)[nH]c(Nc2ccccc2O)n1	0%	0%	?	11µM*
COc1ccc(NC(=O)C2CCCN(C(=O)c3cnn(-c4ccccc4)c3-n3cccc3)C2)cc1 (stereo not drawn)	?	-24%	-9%	4%
O=C(Nc1cccc2cccnc12)c1ccccc1	?	0%	1%	/
Cn1c(=O)c2c(nc(NCCc3ccccc3)n2Cc2ccc(F)cc2)n(C)c1=O	?	1%	-5%	0%
SMILES	Nrf2 inh	A549 viability	Pin1 inh	Nrf2 ARE act
CCCCN1C(C(=O)c2ccccc2)=C(OC(C)=O)c2ccccc2S1(=O)=O	8.2µM*	?	?	-3%
CCc1nnc(SCC(=O)N(CC)c2ccccc2)c2cc3oc(C)cc3n12	-28%	-1%	-11%	5.6µM*
CC1Cc2ccccc2N1C(=O)CSc1nnc(-c2ccccc2)c(-c2ccccc2)n1 (stereo not drawn)	23µM*	0%[1.84 µM]	33%	0%
CCC(C)(C)C(=O)Nc1ncc(S(=O)(=O)c2ccc([N+](=O)[O-])cc2)s1	?	-13%	?	8%
COc1cccc(C2c3c(ncn(CCCN4CCOCC4)c3=N)Oc3ccc4ccccc4c32)c1 (stereo not drawn)	-125%	15µM*	17%	/
COc1cccc(C(c2nnnn2Cc2ccco2)N2CCN(c3cccc(C)c3C)CC2)c1OC (stereo not drawn)	23µM*	1%	17%	0%
CCOc1ccc(NC(=O)c2ccncc2)cc1	3%	-3%	0%	0%
